The text below walks through data of PubChem BioAssay.

Assay [1] can be described thus: antimalarial activity against Dd2 strain (AID 2302;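 active means growth inhibition above 50% at the single 2 µM test dose, taken to imply half-maximal potency below 2 µM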;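 further: 0% = DMSO untreated growth and 100% = chloroquine plus artemisinin killed control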). As to conditions: P. falciparum Dd2 in RBCs, LDH growth readout, 72 h; at 2 µM; hits give high values.
Assay [2] can be described thus: HepG2 cytotoxicity, primary screen, cytotoxicity control for P. falciparum antimalarial project, cell-based, ATP luminescence (AID 2303;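 active means inhibition above 50%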;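 further: 0% = DMSO wells and 100% = digitonin-killed cells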). As to conditions: HepG2 viability, 24-48 h, at 10 µM, hits give high values.
Assay [3] has as its target L-lactate dehydrogenase (Plasmodium falciparum (isolate CDC / Honduras)) (UniProt Q27743). As to the kind of experiment: PfLDH activity inhibition – cell lysate, 3D7 strain, counter-screen for P. falciparum growth inhibition project (AID 2304).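 Further: 0% = vehicle and 100% = reference inhibitor.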 As to conditions: P. falciparum 3D7 crude extract, LDH APAD/NBT absorbance; at 2 µM; hits give high values. On the technique in general: A counterscreen serves to expose hits that act by an unwanted route or on another target.

Assay [4] can be described thus: inhibition of 3D7 malaria parasite growth – strain 3D7 (AID 2306).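 Further: 0% = DMSO wells and 100% = chloroquine plus artemisinin control wells.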 As to conditions: P. falciparum 3D7 erythrocytic growth, LDH absorbance, 72 h; at 2 µM; hits give high values.
The target of assay [5] is Calcium-dependent protein kinase 1 (Plasmodium falciparum (isolate 3D7)) (UniProt P62344). Description: PfCDPK1 kinase inhibitors, biochemical, TCAMS library (AID 1159585; cut-off not given, nearly all actives have IC50 up to about 0.98 µM;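 further: inhibitors leave more ATP so luminescence rises with inhibition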). As to conditions: recombinant PfCDPK1, Kinase-Glo ATP depletion luminescence. Background: Kinase-Glo reads ATP consumption through a luciferase reaction.
The target in assay [6] is Plasmodium falciparum protein kinase 6 (PK6, PF3D7_1337100) (UniProt Q8IDW1). As to the kind of experiment: PfPK6 kinase inhibitors, biochemical, TCAMS library (AID 1159586). As to conditions: recombinant PfPK6, Kinase-Glo ATP depletion luminescence.
Assay [7] deals with Protein kinase 7 (PK7), Plasmodium falciparum 3D7 (PF3D7_0213400) (UniProt Q7YTF7). As to the kind of experiment: inhibition of Plasmodium PK7 catalytic activity – biochemical, TCAMS antimalarial set, Kinase-Glo luminescence (AID 1159587). As to conditions: recombinant PfPK7, Kinase-Glo ATP depletion luminescence.
Assay [8] deals with Calcium-dependent protein kinase 4 (Plasmodium falciparum (isolate 3D7)) (UniProt Q8IBS5). As to the kind of experiment: PfCDPK4 kinase inhibitors, biochemical, TCAMS library (AID 1159588; cut-off not given, nearly all actives have IC50 up to about 0.91 µM). As to conditions: recombinant PfCDPK4, Kinase-Glo ATP depletion luminescence.

Values without a mark were called inactive. For some of these results: Potency and affinity values are given separately. The source made the active and inactive calls. Unless noted, how the calls were made is not given here.

Chain of Protein kinase 7 (PK7), Plasmodium falciparum 3D7 (PF3D7_0213400) (Q7YTF7 1-343): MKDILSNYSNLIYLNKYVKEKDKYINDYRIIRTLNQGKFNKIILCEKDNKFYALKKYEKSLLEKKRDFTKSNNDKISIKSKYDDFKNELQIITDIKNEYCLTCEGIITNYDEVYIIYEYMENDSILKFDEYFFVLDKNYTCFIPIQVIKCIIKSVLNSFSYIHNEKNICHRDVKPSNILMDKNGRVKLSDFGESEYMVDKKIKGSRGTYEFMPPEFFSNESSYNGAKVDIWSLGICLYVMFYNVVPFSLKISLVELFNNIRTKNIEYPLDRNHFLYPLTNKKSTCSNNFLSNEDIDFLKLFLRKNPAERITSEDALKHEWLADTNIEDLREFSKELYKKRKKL
Chain of Plasmodium falciparum protein kinase 6 (PK6, PF3D7_1337100) (Q8IDW1 1-305): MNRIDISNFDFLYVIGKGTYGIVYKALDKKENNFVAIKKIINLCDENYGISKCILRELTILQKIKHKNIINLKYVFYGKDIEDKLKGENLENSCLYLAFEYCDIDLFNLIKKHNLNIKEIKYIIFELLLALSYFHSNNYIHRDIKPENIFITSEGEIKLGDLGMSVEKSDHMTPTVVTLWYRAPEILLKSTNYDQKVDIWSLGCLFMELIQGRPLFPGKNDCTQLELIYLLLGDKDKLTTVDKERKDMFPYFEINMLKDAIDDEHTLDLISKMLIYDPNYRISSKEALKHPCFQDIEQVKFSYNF
Chain of Calcium-dependent protein kinase 4 (Plasmodium falciparum (isolate 3D7)) (Q8IBS5 whole entry, looked up): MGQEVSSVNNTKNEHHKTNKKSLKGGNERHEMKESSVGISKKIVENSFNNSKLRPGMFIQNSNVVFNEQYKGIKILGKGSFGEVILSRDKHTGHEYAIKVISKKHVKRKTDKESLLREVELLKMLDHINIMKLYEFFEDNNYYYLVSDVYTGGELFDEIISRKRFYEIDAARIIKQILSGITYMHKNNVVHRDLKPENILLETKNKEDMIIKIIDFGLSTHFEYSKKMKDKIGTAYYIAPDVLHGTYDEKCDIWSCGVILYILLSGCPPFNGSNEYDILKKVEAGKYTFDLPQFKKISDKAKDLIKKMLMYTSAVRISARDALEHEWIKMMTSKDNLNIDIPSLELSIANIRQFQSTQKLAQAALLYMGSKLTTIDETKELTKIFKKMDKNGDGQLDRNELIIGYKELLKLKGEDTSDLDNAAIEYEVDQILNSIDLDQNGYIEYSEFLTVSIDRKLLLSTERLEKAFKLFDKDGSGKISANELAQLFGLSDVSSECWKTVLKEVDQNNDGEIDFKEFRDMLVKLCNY
Chain of Calcium-dependent protein kinase 1 (Plasmodium falciparum (isolate 3D7)) (P62344 whole entry, looked up): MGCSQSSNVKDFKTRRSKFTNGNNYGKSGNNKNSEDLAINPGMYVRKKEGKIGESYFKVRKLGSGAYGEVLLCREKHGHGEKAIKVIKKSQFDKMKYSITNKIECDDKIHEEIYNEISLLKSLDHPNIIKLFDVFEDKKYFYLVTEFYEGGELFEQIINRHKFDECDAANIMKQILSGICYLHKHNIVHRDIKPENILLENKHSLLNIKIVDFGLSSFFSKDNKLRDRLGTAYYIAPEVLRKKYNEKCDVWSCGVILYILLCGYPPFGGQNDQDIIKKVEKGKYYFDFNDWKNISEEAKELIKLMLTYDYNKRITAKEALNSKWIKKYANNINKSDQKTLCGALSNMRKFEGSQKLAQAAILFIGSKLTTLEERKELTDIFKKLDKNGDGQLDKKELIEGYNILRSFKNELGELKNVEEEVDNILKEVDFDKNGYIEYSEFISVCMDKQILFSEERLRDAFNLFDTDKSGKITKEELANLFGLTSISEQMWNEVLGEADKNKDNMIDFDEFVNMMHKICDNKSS
Chain of L-lactate dehydrogenase (Plasmodium falciparum (isolate CDC / Honduras)) (Q27743 whole entry, looked up): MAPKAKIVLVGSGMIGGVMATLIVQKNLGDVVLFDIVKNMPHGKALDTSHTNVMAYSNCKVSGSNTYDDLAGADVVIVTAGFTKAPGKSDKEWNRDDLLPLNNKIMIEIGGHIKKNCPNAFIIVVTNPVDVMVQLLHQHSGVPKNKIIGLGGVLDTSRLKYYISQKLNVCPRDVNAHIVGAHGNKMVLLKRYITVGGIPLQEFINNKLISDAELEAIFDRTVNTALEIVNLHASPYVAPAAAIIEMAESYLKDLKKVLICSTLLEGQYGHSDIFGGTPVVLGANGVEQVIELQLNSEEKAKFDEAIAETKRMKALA

By inhibition is commonly meant the change of the read-out against control, counted positive when it falls. For the compound `O=C(CCc1cnc[nH]1)Nc1ccc(-c2cccc(-c3nc4ccccc4[nH]3)c2)cc1`, the growth inhibition in assay [1] was 42%; in assay [4] it was 101% (active). The inhibition is 12% in assay [2] and 4% in assay [3]. Besides, the outcome in assay [5], in assay [6], in assay [7] and in assay [8] was inactive.

On to `COCCN(C(=O)Cc1cccs1)C(C(=O)NCc1ccc(OC)cc1)c1ccc(C(C)C)cc1` (stereo not given), for which the growth inhibition in assay [1] was 59% (active); in assay [4], 96% (active). Further, the inhibition in assay [2] was -13%; in assay [3], 4%. Further, the outcome in assay [5], in assay [6], in assay [7] and in assay [8] was inactive.

For `N#Cc1cccc(NC(=O)Nc2cccc(-c3cccc(-c4nc5ccccc5[nH]4)c3)c2)c1`, the growth inhibition was 96% (active) in assay [1] and 100% (active) in assay [4]. Moreover, the figures for the inhibition in assay [2] and in assay [3] were 46% and 3%, respectively. Further, the outcome in assay [5], in assay [6], in assay [7] and in assay [8] was inactive.

As to `CSc1ccc(C=CC(=O)NC(=O)c2ccccc2O)cc1`, the figures for the growth inhibition in assay [1] and in assay [4] were 96% (active) and 97% (active), respectively. Also, the inhibition in assay [2] was 2%; in assay [3], 4%. The result in assay [5], in assay [6], in assay [7] and in assay [8] was inactive.

On to `CCOc1ccc2c(NN=Cc3c4ccccc4cc4ccccc34)cc(C)nc2c1`, for which the growth inhibition in assay [1] is 94% (active); in assay [4], 90% (active). Further, the inhibition in assay [2] was -4%; in assay [3] it was 0%. The result in assay [5], in assay [6], in assay [7] and in assay [8] was inactive.

With `COCCN(C)CCCOc1cc2c(cc1OC)ncn2-c1cc(OCc2ccccc2C(F)(F)F)c(C(N)=O)s1`, the growth inhibition in assay [1] was 49%; in assay [4] it was 98% (active). For the same compound, the results for the inhibition in assay [2] and in assay [3] were 24% and 2%, respectively. The result in assay [5], in assay [6], in assay [7] and in assay [8] was inactive.

For the compound `CC(=O)N1CCN(c2ccc(NC(=O)c3oc(-c4ccccc4)nc3C(F)(F)F)cn2)CC1`, the growth inhibition in assay [1] is 93% (active); in assay [4], 92% (active). For the same compound, the figures for the inhibition in assay [2] and in assay [3] were -6% and -2%, respectively. The outcome in assay [5], in assay [6], in assay [7] and in assay [8] was inactive.

Consider `CN1CCCN(Cc2ccc(-c3cccc(NC(=O)c4ccc(Cl)cc4)c3)cc2)CC1`, for which the growth inhibition was 50% (active) in assay [1] and 98% (active) in assay [4]. Moreover, the figures for the inhibition in assay [2] and in assay [3] were 34% and -4%, respectively. For the same compound, the result in assay [5], in assay [6], in assay [7] and in assay [8] was inactive.

As to `Cc1cccc2[nH]c(-c3ccc(-c4ccc(CN5CCN(CCO)CC5)cc4)s3)nc12`, the results for the growth inhibition in assay [1] and in assay [4] were 47% and 92% (active), respectively. Moreover, the inhibition is 34% in assay [2] and 0% in assay [3]. Moreover, the outcome in assay [5], in assay [6], in assay [7] and in assay [8] was inactive.

As to `O=C(Nc1ccc(Cn2nc(Cl)c(N3CCCNCC3)cc2=O)cc1)Nc1ccc(-c2ccccc2)cc1`, the growth inhibition in assay [1] is 36%; in assay [4], 87% (active). For the same compound, the inhibition was 89% (active) in assay [2] and 1% in assay [3]. Also, the result in assay [5], in assay [6], in assay [7] and in assay [8] was inactive.

As to `O=C(Nc1cccc(C(F)(F)F)c1)c1cccc(S(=O)(=O)NCC2CCCN(CC3CCCCC3)C2)c1` (stereo not given), the growth inhibition is 11% in assay [1] and 99% (active) in assay [4]. For the same compound, the inhibition was 17% in assay [2] and -1% in assay [3]. The result in assay [5], in assay [6], in assay [7] and in assay [8] was inactive.

As for `CCN(CCNC(=O)Nc1cc(C(F)(F)F)cc(C(F)(F)F)c1)c1cccc(C)c1`, the growth inhibition in assay [1] is 100% (active); in assay [4], 98% (active). Also, the inhibition was -3% in assay [2] and 4% in assay [3]. The result in assay [5], in assay [6], in assay [7] and in assay [8] was inactive.

In the case of `CCCCc1cc(NCc2ccncc2)nc(Nc2cccc(OC)c2)n1`, the figures for the growth inhibition in assay [1] and in assay [4] were 56% (active) and 101% (active), respectively. Moreover, the figures for the inhibition in assay [2] and in assay [3] were 41% and -5%, respectively. Also, the outcome in assay [5], in assay [6], in assay [7] and in assay [8] was inactive.

With `CCCN1CCN(CC(O)CNC(=O)Nc2ccc(Br)cc2)CC1` (stereo not given), the growth inhibition in assay [1] was 100% (active); in assay [4], 101% (active). Further, the inhibition was 10% in assay [2] and 0% in assay [3]. For the same compound, the result in assay [5], in assay [6], in assay [7] and in assay [8] was inactive.

Consider `CN1CCC(N2CCN(Cc3cccc(-c4cccc(-c5nc6ccccc6[nH]5)c4)c3)CC2)CC1`, for which the growth inhibition in assay [1] and in assay [4] was 100% (active) each time. For the same compound, the inhibition in assay [2] was 19%; in assay [3] it was -1%. For the same compound, the outcome in assay [5], in assay [6], in assay [7] and in assay [8] was inactive.

Take `COc1ccccc1C1CCN(C2CCC(NC(=O)/C=C/c3ccc(C(F)(F)F)cc3F)CC2)CC1` (stereo not given): the growth inhibition in assay [1] was 2%; in assay [4], 95% (active). The values for the inhibition in assay [2] and in assay [3] were 63% (active) and 2%, respectively. Besides, the result in assay [5], in assay [6], in assay [7] and in assay [8] was inactive.

In the case of `COc1cccc(CCc2cccc(CNC(C)=O)c2)c1`, the growth inhibition is -2% in assay [1] and 88% (active) in assay [4]. The values for the inhibition in assay [2] and in assay [3] were 2% and -2%, respectively. The outcome in assay [5], in assay [6], in assay [7] and in assay [8] was inactive.

As to `CN1CCCC(CN2CCN(Cc3ccc(-c4ccc(-c5nc6ccc(F)cc6[nH]5)s4)cc3)CC2)C1` (stereo not given), the growth inhibition in assay [1] is 100% (active); in assay [4] it was 101% (active). Besides, the inhibition was 73% (active) in assay [2] and -2% in assay [3]. Also, the outcome in assay [5], in assay [6], in assay [7] and in assay [8] was inactive.

As to `Cc1cccc2[nH]c(-c3cccc(-c4ccc(C(=O)NCCc5ccc(O)c(=O)[nH]5)cc4)c3)nc12`, the values for the growth inhibition in assay [1] and in assay [4] were 30% and 85% (active), respectively. Moreover, the inhibition in assay [2] is 20%; in assay [3], -1%. In addition, the outcome in assay [5], in assay [6], in assay [7] and in assay [8] was inactive.

On to `NS(=O)(=O)c1ccc(CNc2ccc3ncc(-c4ccc(Cl)cc4)n3n2)cc1`, for which the growth inhibition was 99% (active) in assay [1] and 96% (active) in assay [4]. Further, the inhibition in assay [2] was 26%; in assay [3], -4%. The outcome in assay [5], in assay [6], in assay [7] and in assay [8] was inactive.
